# Experimental data as given in the supplement of paper PMC10849652.
# About 7,900 targets were measured; listed, in parts, are those with a hit and a random draw of the rest. About 0.6% of all pairs of compound and target were hits. A number with no mark means an inactive call.
# Experiments:
# Test in all cases: log2 fold change, soluble protein after heating vs DMSO (PISA); higher = thermal stabilisation; K562 cells, 10 uM, 30 min; active = over 0.2 and 3.5 SD of the protein, either way, in both replicates (recomputed)
# [1] = compound: CC[C@@H]1C(=O)N(C)c2cnc(Nc3ccc(C(=O)NC4CCN(C)CC4)cc3OC)nc2N1C1CCCC1
# In short: (§1)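 For each measurement, 10 μM compound was applied for 30 min to K562 cells at 2×10^6 cells/mL. Aliquots were heated for 3 min across 48°C-58°C, pooled, and extracted in PBS with 0.5% NP-40 at 4°C; the supernatant after 21,000xg for 90 min was soluble protein. This was quantified by TMTpro 16plex LC-MS/MS with channel sums equalised, and thermal stability was reported relative to control samples from duplicates, on a log2 fold-change scale.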
# [2] = compound: CC[C@@H]1C(=O)N(C)c2cnc(Nc3ccc(C(=O)N[C@H]4CC[C@H](N5CCN(CC6CC6)CC5)CC4)cc3OC)nc2N1C(C)C [volasertib]
# In short: as §1
# [3] = compound: CC[C@H](C)N1C=C(C2=C(C=C(C=C21)C3=CN=C(C=C3)N4CCNCC4)C(=O)NCC5=C(C=C(NC5=O)C)C)C
# In short: as §1
# [4] = compound: CC[C@H](C)[C@@H](C(=O)N[C@@H]([C@@H](C)O)C(=O)N[C@@H](CC(C)C)C(=O)[C@]1(CO1)C)NC(=O)[C@H]([C@@H](C)CC)N(C)C(=O)C [epoxomicin]
# In short: as §1
# [5] = compound: CCn1c(C(=O)N(C2CC2)C2CC2)cc2c3c(ncn3C)c(Nc3cc(C)n(C)n3)nc21
# In short: as §1
# [6] = compound: CCn1cc(-c2ccnc3[nH]c(-c4cccc(CN(C)C)c4)cc23)c(-c2ccc(NC(=O)N(C)C)cc2)n1
# In short: as §1
# [7] = compound: CN(C)CC(=O)Nc1ccc2[nH]c(=O)c3ccccc3c2c1
# In short: as §1
# [8] = compound: CN(CCOC1=CC=C(C=C1)C[C@H]2C(=O)NC(=O)S2)C3=CC=CC=N3 (racemic) [rosiglitazone]
# In short: as §1
# [9] = compound: CN1C2=C(C3=C1C(=O)N(N=C3)CC4=CC(=CC=C4)N)SC(=C2)S(=O)C
# In short: as §1
# [10] = compound: CN1CCC(CNc2ccc3ncc(-c4cccc(OC(F)(F)F)c4)n3n2)CC1
# In short: as §1
# Chain of UniProt P04035 (P04035 whole entry, looked up): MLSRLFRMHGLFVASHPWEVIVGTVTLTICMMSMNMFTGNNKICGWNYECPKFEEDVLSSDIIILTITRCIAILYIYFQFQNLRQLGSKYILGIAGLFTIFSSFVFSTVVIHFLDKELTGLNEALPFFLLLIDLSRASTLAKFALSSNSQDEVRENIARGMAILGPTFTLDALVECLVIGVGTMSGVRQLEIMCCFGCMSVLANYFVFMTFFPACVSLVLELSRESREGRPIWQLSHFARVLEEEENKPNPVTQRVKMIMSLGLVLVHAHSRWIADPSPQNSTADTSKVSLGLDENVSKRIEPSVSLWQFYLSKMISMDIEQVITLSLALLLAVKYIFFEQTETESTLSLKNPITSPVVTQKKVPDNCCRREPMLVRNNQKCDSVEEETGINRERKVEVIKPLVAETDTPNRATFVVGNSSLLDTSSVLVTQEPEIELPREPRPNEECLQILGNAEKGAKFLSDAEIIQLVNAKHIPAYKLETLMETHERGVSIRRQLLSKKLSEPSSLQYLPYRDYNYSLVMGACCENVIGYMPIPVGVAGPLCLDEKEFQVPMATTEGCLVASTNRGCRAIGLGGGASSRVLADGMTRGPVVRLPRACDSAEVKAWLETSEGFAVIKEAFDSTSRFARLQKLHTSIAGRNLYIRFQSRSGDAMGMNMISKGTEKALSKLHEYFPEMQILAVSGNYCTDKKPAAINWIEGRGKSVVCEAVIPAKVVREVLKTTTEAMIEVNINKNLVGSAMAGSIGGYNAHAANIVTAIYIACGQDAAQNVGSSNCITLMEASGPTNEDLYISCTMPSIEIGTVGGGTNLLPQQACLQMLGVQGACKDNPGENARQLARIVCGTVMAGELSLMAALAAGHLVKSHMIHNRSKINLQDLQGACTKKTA
# Chain of UniProt Q9Y3I1 (Q9Y3I1 whole entry, looked up): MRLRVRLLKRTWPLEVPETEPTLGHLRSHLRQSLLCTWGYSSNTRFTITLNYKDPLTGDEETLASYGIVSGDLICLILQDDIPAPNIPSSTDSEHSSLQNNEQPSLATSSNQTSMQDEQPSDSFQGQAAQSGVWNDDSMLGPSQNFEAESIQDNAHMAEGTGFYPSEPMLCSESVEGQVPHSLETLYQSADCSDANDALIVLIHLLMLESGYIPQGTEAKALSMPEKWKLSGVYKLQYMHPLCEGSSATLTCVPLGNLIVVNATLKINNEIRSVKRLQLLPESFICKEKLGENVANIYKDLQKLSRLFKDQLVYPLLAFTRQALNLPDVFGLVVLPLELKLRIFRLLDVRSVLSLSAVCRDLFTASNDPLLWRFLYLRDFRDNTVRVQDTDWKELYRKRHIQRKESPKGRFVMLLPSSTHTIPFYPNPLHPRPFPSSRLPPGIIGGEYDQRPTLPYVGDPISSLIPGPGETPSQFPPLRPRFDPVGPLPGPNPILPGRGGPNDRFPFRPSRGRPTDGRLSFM
# Chain of UniProt P23327 (P23327 whole entry, looked up): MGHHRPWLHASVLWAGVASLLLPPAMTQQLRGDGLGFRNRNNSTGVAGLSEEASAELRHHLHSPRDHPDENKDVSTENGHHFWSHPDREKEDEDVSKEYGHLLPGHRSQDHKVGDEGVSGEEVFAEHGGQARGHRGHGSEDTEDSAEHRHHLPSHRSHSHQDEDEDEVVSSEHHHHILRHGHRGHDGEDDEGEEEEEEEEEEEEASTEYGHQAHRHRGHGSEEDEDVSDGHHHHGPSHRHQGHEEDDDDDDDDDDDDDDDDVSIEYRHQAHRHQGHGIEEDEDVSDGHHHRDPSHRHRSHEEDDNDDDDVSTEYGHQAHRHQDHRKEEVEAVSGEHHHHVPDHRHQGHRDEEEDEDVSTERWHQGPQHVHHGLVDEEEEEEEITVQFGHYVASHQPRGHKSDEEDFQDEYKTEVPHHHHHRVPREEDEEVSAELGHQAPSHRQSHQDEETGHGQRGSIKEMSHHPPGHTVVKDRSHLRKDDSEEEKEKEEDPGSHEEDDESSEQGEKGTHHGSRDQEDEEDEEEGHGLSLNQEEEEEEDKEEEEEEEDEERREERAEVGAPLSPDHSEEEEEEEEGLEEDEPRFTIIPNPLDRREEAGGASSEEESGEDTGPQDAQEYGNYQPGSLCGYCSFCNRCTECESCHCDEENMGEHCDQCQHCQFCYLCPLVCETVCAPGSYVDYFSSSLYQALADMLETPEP
# Chain of UniProt P52655 (P52655 whole entry, looked up): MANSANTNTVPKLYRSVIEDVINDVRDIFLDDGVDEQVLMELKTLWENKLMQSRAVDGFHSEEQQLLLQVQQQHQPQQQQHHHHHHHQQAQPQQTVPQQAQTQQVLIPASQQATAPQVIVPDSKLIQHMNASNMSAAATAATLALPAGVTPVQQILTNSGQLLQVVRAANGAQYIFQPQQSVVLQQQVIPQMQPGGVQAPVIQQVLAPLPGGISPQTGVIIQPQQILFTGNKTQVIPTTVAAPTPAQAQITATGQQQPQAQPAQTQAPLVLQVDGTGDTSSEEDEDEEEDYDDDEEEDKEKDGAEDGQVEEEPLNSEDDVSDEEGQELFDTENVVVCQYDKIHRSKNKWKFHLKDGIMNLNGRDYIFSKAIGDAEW
# Chain of UniProt Q8TEQ6 (Q8TEQ6 whole entry, looked up): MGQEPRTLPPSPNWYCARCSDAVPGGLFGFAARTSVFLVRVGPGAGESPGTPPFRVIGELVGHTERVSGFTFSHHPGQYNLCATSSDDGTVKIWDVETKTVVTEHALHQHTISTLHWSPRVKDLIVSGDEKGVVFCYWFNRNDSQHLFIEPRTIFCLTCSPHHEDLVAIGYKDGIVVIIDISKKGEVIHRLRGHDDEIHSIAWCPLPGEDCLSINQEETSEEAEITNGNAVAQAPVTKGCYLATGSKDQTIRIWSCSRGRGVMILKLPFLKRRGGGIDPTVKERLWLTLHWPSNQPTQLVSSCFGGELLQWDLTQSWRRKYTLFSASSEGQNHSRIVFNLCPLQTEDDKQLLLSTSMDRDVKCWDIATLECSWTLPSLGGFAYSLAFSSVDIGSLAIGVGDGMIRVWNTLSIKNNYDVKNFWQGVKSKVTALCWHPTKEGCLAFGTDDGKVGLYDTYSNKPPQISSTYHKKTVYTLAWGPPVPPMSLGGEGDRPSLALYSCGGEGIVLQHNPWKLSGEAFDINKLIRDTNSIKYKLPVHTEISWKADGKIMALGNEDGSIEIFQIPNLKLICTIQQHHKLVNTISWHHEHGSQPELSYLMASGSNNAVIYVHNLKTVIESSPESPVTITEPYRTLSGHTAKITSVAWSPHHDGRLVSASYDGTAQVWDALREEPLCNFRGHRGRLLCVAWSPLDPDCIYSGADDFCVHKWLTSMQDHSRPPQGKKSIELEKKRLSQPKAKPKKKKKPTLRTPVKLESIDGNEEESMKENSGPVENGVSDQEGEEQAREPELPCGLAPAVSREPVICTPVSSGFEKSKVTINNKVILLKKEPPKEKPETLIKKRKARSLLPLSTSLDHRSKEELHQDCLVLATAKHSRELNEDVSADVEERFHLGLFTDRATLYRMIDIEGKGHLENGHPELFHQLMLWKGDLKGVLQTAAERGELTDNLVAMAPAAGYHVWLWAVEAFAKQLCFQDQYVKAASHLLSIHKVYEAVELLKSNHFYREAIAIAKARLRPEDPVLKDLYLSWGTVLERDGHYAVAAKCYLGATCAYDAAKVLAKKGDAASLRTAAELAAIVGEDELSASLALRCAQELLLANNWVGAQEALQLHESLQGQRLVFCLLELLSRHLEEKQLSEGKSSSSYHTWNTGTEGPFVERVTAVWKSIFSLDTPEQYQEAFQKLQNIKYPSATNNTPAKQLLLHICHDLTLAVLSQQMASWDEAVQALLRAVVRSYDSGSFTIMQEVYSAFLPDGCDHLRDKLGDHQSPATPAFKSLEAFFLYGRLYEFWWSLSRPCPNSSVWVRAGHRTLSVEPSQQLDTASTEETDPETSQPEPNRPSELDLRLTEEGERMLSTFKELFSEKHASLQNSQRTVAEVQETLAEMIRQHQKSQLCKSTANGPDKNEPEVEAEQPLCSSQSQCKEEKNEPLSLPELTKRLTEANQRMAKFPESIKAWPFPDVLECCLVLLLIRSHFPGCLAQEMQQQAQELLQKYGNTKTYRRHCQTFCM
# Chain of UniProt P60520 (P60520 whole entry, looked up): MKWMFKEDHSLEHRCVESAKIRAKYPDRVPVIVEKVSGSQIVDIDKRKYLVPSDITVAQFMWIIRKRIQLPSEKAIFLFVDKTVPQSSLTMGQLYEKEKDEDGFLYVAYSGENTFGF
# Chain of UniProt Q8N2G8 (Q8N2G8 whole entry, looked up): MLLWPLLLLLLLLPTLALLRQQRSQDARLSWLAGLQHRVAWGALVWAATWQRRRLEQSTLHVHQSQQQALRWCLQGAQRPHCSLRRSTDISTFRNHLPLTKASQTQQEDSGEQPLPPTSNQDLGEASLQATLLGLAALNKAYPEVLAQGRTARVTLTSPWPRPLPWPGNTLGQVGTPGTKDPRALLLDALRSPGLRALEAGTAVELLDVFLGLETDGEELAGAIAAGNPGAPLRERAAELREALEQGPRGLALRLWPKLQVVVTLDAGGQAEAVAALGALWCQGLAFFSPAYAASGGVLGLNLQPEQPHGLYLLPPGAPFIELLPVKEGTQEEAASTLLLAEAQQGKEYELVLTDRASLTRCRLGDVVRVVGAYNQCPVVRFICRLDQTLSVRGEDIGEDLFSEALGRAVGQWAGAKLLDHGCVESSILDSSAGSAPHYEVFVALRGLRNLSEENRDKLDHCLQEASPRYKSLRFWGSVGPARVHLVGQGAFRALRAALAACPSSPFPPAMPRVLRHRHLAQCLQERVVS
# Chain of UniProt Q9Y248 (Q9Y248 whole entry, looked up): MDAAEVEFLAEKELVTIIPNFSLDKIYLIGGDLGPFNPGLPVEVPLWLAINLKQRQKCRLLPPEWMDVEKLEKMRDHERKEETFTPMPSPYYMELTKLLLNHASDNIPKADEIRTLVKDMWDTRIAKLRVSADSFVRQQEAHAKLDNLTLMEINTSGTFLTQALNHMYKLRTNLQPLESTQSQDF
# Chain of UniProt P23434 (P23434 whole entry, looked up): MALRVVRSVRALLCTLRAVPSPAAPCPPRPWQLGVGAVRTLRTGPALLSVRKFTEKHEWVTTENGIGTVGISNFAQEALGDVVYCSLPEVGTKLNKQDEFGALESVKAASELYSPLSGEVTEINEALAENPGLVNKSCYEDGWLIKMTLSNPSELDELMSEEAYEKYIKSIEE
Target,log2 fold change [1],log2 fold change [2],log2 fold change [3],log2 fold change [4],log2 fold change [5],log2 fold change [6],log2 fold change [7],log2 fold change [8],log2 fold change [9],log2 fold change [10]
GATD1 (UniProt Q8NB37),-0.023,-0.009,-0.032,0.078,0.013,-0.034,-0.02,0.013,0.011,-0.049
GHDC (UniProt Q8N2G8),-0.075,-0.053,-0.063,-0.021,0.011,-0.024,0.009,0.008,-0.053,-0.041
GID4 (UniProt Q8IVV7),0.082,0.037,0.044,-0.019,0.08,0.116,-0.21,0.003,-0.093,-0.006
HDHD2 (UniProt Q9H0R4),0.011,0.049,-0.007,0.073,-0.012,-0.063,0.053,0.017,-0.058,-0.096
HSD17B12 (UniProt Q53GQ0),-0.046,-0.183,0,-0.013,-0.036,-0.104,0.01,-0.016,-0.039,0.037
GCSH (UniProt P23434),0.055,0.065,-0.078,0.005,0.05,0.023,0.028,0.053,0.012,-0.338 (active)
GABARAPL2 (UniProt P60520),-0.29 (active),-0.182,0.041,0.027,0.007,-0.049,-0.017,0.099,-0.07,-0.099
IDH3A (UniProt P50213),-0.031,-0.01,0.004,0.063,0,-0.027,0,0.008,-0.064,0.033
HAX1 (UniProt O00165),-0.087,-0.393 (active),-0.011,-0.018,-0.031,0.084,0.05,0.023,0.012,-0.584 (active)
GLB1 (UniProt P16278),-0.707 (active),-1.11 (active),0.007,-0.01,0.038,0.057,0.002,-0.023,0.037,-0.751 (active)
GINS2 (UniProt Q9Y248),-0.011,-0.07,0.171,0.014,0.008,-0.135,0.06,0.058,0.064,0.062
HMGCR isoform 3 (UniProt P04035),-0.007,-0.019,-0.07,0.356 (active),-0.04,0.015,-0.023,-0.006,-0.009,0.272
GTF2A1 (UniProt P52655),-0.012,0.061,-0.051,0.201,0.019,0.035,-0.006,-0.029,-0.018,-0.051
GSTP1 (UniProt P09211),0.295 (active),0.362 (active),0.009,-0.025,0.032,0.012,-0.013,0.007,-0.066,-0.034
GEMIN5 (UniProt Q8TEQ6),-0.122,-0.438 (active),0.034,-0.014,-0.007,0.042,0.015,0.046,0.019,-0.094
HADHB (UniProt P55084),0.082,0.462,0.123,0.05,0.161,-0.223,0.015,-0.039,-0.058,-0.223
HLTF (UniProt Q14527),-0.063,-0.178,0.017,0.158,-0.025,-0.113,0.056,0.025,-0.009,0.201
IFI30 (UniProt P13284),-0.443 (active),-0.436 (active),0.038,-0.014,-0.096,-0.098,-0.021,-0.061,-0.06,-0.448 (active)
HRC (UniProt P23327),0.01,0.043,-0.014,-0.061,-0.016,-0.023,0.005,-0.008,-0.107,-0.013
IFRD1 (UniProt O00458),0.107,-0.015,-0.14,0.053,0.019,-0.016,-0.143,0,-0.097,0.297
GALNT1 (UniProt Q10472),-0.06,-0.218 (active),-0.011,-0.068,-0.005,-0.041,-0.011,0.003,-0.074,0.106
HMOX2 (UniProt P30519),-0.015,-0.251 (active),0.074,0.009,-0.054,-0.069,0.008,0.012,0.011,0.054
HMG20A (UniProt Q9NP66),0.083,-0.155,0.029,-0.107,-0.031,0,0.053,0.017,0.143,-0.003
GLUL (UniProt P15104),0.049,0.113,-0.041,0.081,0.045,0.014,-0.032,-0.022,-0.032,0.017
FBXO7 (UniProt Q9Y3I1),0.079,-0.198,0.044,-0.012,-0.066,-0.295 (active),0.029,0.008,-0.022,0.003
GMEB1 (UniProt Q9Y692),-0.071,-0.281 (active),0.039,0.059,-0.056,-0.05,-0.045,0.096,-0.07,-0.014
GSTO1 (UniProt P78417),0.005,0.08,0.009,0.013,0.036,-0.052,-0.007,0.018,-0.082,0.084
GALNT2 (UniProt Q10471),-0.082,-0.377 (active),0.027,-0.004,0.003,-0.034,-0.021,0.027,-0.079,-0.077
HEXB (UniProt P07686),-0.426 (active),-0.396 (active),-0.013,-0.006,0.031,0.019,0,-0.008,-0.047,-0.563 (active)
FANCI (UniProt Q9NVI1),-0.277 (active),-0.159,0.127,-0.077,-0.022,-0.093,0.072,0.066,-0.013,-0.188
